Laboratory results as given in ChEMBL document CHEMBL3988442, “University of Dundee, Small-Polar-MMV Screening Library” (2021).
For some of these results: Measured potencies and affinities stand elsewhere.

Legend:
Set-up in all cases: scale not given: direction of the effect not stated beside the values
[1] = target: Protein translocase subunit SecA (Escherichia coli (strain K12)) (UniProt P10408); test: Assay to Identify E. coli SecA ATPase Inhibitors; assay type: functional; details: 30 µM
[2] = target: T1, Ubiquitin-activating enzyme e1, putative (Leishmania donovani (strain BPK282A1)) (UniProt E9BSI1); test: Leishmania donovani Ubiquitin Activating Enzyme (LdE1); assay type: functional; details: 30 µM
T1 sequence (whole entry): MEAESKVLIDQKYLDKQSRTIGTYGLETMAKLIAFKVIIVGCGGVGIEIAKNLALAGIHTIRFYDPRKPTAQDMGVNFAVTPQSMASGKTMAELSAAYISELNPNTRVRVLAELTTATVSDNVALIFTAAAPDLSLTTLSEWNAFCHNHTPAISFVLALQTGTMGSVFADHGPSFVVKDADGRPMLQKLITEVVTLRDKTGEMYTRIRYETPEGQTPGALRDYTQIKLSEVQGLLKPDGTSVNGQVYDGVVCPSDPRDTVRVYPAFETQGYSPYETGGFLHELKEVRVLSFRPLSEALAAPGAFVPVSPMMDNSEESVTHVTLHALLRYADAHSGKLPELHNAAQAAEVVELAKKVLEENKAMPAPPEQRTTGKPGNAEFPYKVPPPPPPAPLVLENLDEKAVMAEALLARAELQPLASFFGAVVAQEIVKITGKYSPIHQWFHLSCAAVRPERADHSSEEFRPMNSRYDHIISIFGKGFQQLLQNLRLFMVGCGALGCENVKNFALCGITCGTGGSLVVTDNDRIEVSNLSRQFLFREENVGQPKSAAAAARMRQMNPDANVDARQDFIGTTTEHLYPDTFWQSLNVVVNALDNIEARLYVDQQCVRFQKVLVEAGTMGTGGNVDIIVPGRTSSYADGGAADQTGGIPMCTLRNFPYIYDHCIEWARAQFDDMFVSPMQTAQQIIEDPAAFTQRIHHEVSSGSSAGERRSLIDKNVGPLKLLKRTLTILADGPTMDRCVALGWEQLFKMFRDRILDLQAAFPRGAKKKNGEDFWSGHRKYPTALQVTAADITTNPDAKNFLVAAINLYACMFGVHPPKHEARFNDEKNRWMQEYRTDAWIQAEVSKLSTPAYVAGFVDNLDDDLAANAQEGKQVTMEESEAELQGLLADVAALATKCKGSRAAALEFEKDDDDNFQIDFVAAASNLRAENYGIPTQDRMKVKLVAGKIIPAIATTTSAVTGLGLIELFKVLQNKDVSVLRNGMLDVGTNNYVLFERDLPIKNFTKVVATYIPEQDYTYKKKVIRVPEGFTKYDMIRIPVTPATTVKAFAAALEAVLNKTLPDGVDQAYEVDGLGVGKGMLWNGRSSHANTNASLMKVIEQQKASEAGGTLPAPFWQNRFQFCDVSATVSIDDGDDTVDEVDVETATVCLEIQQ

[3] = target: AMP-activated protein kinase, AMPK (Homo sapiens) (UniProt P54646+O43741+P54619+Q9UGJ0+Q9Y478+Q13131+Q9UGI9); test: AMP-dependent Kinase enzyme assay. An in vitro enzyme assay that detects ADP turnover that is directly proportional to AMPK activity. This uses naive AMPK that is activated during the assay with MK-8722; assay type: functional; details: 30 µM
[4] = target: Sialic acid-binding Ig-like lectin 9 (Homo sapiens) (UniProt Q9Y336); test: Hs-Siglec9 ALPHAscreen SOP 20170721; details: 10 µM
Sequence of Sialic acid-binding Ig-like lectin 9 (Homo sapiens) (Q9Y336 whole entry): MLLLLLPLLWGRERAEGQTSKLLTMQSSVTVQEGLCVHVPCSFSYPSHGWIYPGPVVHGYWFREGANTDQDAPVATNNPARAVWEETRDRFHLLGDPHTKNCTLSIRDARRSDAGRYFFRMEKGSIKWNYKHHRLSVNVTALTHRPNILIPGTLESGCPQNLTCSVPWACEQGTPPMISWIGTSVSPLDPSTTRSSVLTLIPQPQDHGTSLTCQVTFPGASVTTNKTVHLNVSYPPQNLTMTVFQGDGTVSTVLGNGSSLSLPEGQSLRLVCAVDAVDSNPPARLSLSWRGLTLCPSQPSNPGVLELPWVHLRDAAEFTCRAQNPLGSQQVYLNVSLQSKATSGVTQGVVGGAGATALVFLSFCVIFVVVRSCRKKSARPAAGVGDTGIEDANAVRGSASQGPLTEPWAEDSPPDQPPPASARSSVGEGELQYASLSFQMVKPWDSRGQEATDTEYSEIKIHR

[5] = system: Trypanosoma cruzi; test: Trypanosoma cruzi phosphomannomutase and mannose-1-phosphate guanylyltransferase assay; assay type: functional; details: 10 µM
[6] = target: T2, Arginase-2, mitochondrial (Homo sapiens) (UniProt P78540); test: in vitro enzyme assay to detect the production of urea directly proportional to the activity of Arginase II; assay type: functional; details: 33.3 µM; also: in the data most compounds retested in dose-response had high values
T2 sequence (whole entry): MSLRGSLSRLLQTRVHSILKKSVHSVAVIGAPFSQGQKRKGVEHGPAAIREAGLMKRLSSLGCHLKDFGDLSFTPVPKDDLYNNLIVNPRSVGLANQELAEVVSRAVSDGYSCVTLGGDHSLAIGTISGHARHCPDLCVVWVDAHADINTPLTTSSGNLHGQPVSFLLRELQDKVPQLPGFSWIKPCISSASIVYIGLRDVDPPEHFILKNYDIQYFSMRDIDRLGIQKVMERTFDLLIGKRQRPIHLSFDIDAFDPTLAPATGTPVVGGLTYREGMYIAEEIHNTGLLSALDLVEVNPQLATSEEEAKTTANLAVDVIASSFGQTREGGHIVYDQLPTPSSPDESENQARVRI

[7] = target: T3, Proteasome subunit beta (Trypanosoma cruzi) (UniProt O96673); test: Trypanosoma cruzi proteasome chymotrypsin-like activity (TcProtChymo) assay.; also: in the data most compounds retested in dose-response had high values; assay type: functional; details: 9.37 µM
T3 sequence (whole entry): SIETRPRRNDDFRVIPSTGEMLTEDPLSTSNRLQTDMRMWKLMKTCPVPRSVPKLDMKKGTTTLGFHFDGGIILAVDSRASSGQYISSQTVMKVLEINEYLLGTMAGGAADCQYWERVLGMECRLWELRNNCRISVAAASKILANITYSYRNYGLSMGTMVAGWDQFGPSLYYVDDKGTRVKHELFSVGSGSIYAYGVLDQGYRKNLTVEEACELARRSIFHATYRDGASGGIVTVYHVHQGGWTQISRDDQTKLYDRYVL

[8] = species on record: Homo sapiens; test: To identify inhibition of the IFN signalling (Jak-Stat) pathway via expression of an eGFP reporter gene under the control of an IFN-stimulated response element (ISRE) containing MxA promoter.; assay type: functional; details: 30 µM
[9] = target: T4, Tyrosyl-tRNA synthetase, putative (Trypanosoma cruzi (strain CL Brener)) (UniProt Q4DSP6); test: Trypanosoma cruzi tyrosyl tRNA synthetase (TcYRS) _High Tyrosine SOP; assay type: functional; details: 30 µM; also: in the data most compounds retested in dose-response had high values
T4 sequence (whole entry): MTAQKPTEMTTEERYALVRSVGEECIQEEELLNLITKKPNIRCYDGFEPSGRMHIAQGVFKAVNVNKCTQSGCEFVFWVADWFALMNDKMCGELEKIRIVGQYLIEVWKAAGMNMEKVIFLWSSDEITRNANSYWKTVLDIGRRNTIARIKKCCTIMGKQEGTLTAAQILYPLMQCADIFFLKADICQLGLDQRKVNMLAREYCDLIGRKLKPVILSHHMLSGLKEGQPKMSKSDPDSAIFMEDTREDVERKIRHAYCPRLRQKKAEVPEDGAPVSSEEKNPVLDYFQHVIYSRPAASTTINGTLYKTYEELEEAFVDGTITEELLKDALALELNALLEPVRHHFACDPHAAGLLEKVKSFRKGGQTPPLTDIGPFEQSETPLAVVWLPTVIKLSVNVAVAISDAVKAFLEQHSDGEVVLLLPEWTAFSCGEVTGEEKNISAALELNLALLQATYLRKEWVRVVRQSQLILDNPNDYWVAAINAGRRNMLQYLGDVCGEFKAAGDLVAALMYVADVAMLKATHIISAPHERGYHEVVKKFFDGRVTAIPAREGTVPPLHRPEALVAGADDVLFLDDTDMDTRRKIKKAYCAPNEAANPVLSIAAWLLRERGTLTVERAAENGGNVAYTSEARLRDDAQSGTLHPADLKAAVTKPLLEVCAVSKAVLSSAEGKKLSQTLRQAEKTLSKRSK

[10] = target: T4, Tyrosyl-tRNA synthetase, putative (Trypanosoma cruzi (strain CL Brener)); test: Trypanosoma cruzi tyrosyl tRNA synthetase (TcYRS) SOP; assay type: functional; details: 30 µM
[11] = target: Chromo domain-containing protein 1 (Saccharomyces cerevisiae (strain ATCC 204508 / S288c) (Baker's yeast)) (UniProt P32657); test: ScCHD-1 Enzyme Inhibition Assay; assay type: functional; details: 30 µM; also: in the data most compounds retested in dose-response had high values
Sequence of Chromo domain-containing protein 1 (Saccharomyces cerevisiae (strain ATCC 204508 / S288c) (Baker's yeast)) (P32657 whole entry, the tested form may be a part): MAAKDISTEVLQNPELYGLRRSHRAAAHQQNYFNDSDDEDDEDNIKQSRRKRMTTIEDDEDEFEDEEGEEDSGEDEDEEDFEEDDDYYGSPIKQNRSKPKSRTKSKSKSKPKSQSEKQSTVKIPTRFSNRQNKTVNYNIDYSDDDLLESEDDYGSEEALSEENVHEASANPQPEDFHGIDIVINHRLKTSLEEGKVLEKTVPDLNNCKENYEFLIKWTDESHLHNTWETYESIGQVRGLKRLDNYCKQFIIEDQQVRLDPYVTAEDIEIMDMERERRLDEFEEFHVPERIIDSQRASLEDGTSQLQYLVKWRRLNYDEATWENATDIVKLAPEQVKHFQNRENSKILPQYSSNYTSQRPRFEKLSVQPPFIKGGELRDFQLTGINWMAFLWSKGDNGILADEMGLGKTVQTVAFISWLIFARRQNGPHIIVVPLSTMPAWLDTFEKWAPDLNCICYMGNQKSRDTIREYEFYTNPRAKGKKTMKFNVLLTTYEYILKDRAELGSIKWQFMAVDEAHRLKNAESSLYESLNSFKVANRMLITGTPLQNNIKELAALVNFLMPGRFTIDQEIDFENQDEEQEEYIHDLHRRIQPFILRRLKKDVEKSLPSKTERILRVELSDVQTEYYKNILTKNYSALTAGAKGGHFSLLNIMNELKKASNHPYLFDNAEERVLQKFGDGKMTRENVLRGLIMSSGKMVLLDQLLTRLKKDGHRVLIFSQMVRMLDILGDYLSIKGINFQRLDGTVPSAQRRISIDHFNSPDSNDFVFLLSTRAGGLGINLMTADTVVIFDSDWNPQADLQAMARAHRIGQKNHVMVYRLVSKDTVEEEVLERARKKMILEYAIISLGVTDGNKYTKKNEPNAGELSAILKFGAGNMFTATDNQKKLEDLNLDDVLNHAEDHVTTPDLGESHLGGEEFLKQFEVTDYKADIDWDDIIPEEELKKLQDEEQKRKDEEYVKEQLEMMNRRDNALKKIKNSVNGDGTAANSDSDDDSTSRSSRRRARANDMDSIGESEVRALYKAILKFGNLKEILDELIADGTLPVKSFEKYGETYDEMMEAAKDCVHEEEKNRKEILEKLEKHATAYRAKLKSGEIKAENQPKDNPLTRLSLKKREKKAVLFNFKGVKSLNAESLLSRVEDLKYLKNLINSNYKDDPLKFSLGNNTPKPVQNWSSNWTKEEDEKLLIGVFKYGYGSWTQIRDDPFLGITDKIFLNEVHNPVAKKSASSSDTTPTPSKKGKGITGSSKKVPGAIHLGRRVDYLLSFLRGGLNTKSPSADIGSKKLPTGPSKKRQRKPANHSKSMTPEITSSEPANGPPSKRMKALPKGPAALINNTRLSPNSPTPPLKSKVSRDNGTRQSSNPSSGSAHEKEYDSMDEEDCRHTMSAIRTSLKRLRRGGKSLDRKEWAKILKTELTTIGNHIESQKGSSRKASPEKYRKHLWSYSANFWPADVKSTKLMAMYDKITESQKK

Sequence of Protein translocase subunit SecA (Escherichia coli (strain K12)) (P10408 whole entry): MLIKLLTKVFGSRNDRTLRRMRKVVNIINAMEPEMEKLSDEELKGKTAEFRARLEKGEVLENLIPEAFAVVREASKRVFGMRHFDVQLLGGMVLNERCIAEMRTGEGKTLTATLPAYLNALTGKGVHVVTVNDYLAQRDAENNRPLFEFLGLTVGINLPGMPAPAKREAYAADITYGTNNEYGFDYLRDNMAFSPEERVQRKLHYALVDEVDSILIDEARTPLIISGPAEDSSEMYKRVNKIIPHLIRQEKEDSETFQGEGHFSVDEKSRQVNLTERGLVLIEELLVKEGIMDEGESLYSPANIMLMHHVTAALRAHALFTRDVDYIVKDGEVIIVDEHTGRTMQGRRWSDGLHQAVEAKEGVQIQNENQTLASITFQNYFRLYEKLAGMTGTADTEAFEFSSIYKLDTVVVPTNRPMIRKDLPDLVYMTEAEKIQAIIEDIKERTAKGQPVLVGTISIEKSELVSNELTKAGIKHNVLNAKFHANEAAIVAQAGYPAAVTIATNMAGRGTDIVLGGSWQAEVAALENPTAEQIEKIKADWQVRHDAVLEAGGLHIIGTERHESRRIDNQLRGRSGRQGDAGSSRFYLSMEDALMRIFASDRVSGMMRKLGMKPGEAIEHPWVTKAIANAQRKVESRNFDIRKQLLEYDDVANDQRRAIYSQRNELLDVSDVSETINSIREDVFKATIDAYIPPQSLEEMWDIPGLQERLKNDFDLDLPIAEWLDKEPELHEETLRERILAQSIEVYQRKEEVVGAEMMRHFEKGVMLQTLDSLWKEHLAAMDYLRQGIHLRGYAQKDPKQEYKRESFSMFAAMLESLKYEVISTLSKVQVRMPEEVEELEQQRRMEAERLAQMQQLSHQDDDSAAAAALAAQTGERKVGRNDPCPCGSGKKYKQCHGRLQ

| SMILES | Percent Effect [1] | Percent Effect [2] | Percent Effect [3] | Percent Effect [4] | Percent Effect [5] | Percent Effect [6] | Percent Effect [7] | Percent Effect [8] | Percent Effect [9] | Percent Effect [10] | Percent Effect [11] |
| --- | --- | --- | --- | --- | --- | --- | --- | --- | --- | --- | --- |
| CCOc1nnc(CN(C)CC2CCCN2c2cccnn2)s1 (configuration not stated) | -2.36% | 7.89% | -1.61% | -2.87% | 3.41% | -8.28% | 20.2% | -2.35% | 3.19% | 10.4% | -4.84% |
| CCNC(=O)c1ncn2c1CN(C)S(=O)(=O)c1ccccc1-2 | 0.812% | 2.74% | 2.65% | 7.01% | -2.58% | -2% | 14% | 11% | 1.04% | 6.17% | -0.402% |
| Cc1cc(C)n(CC2CCCN2C(=O)c2ccc(C(N)=O)cn2)n1 (configuration not stated) | -6.82% | 16.5% | 1.06% | -0.198% | 2.56% | 1.5% | 7.38% | 7.83% | -3.12% | 17.7% | -27.9% |
| O=C1CC(c2ccccc2)c2c(n3ccsc3nc2=O)N1 (configuration not stated) | -4.74% | 17.3% | -7.29% | 1.39% | 2.16% | -6.87% | 13.3% | 5.81% | 5.29% | 15.4% | -7.95% |
| CCN(C)S(=O)(=O)N(CC)Cc1ccc2c(c1)OCO2 | -5.09% | 15.6% | 0.454% | 4.35% | -4.49% | 1.42% | 8.11% | 11.3% | 4.85% | 19.5% | -8.91% |
| CCn1cc(CNC2CC(=O)N(CCc3cccc(Cl)c3)C2)cn1 (configuration not stated) | -5.27% | 8.22% | 1.5% | 35.6% | 0.397% | -3.99% | 8.65% | 2.71% | 2.08% | 8.64% | -4.3% |
| CNC(=O)c1ccc(C(=O)N2CCCC2c2cnn(C)c2)cn1 (configuration not stated) | -3.23% | 7.89% | -6.87% | 5.79% | 3.08% | -2.88% | 9.05% | -13.2% | 5.42% | 6.17% | -6.61% |
| Cc1ccc2c(n1)N(C)CCN(C(=O)C1CC1)C2 | 1.38% | 8% | 0.651% | 2.31% | -8.69% | -54.3% | 7.69% | 12.1% | 2.08% | 17.5% | -6.8% |
| CN1CCOC(CNCc2coc(-c3cccs3)n2)C1 (configuration not stated) | -2.66% | 22.8% | -18.2% | -13.1% | 5.38% | 3.42% | 8.27% | 12.8% | 8.37% | 21.5% | -14.2% |
| CCn1cnnc1C1CCN(C(=O)c2ccc3cc[nH]c3c2)CC1 | -5.68% | 7.89% | 11.4% | 8.5% | -3.21% | 3.55% | 11% | -5.37% | -2.13% | 7.79% | -4.05% |
| O=C(NCCCn1cncn1)N1CCCC(N2CCCC2)C1 (configuration not stated) | -3.14% | 21.1% | -6.64% | -3.21% | 3.01% | 2.3% | 13.4% | 14.6% | 5.39% | 19.5% | -10.5% |
| COc1ccccc1CC1CCCN(CC(=O)N2CCOCC2)C1 (configuration not stated) | -0.695% | -7.79% | 1.77% | 6.99% | 1.08% | 2.32% | -1.54% | 2.85% | -1.91% | 0% | -10% |
| CCCn1ccc2ccc(NC(=O)N(C)CCOC)cc21 | -1.73% | -10.5% | -6.25% | 4.31% | -4.58% | 1.18% | 9.3% | -9.53% | 1.06% | 5.2% | -2.86% |
| Cn1cccc1C(=O)N1CCCC2(CCN(CCN3CCCC3)C2=O)C1 (configuration not stated) | -6.99% | 2.6% | 0.774% | 9.32% | -1.48% | -4.14% | 7.65% | 11.9% | -2.15% | -1.24% | 0.981% |
| Cc1nnc(CCNC2CCN(c3ncnc4c(C)csc34)CC2)s1 | -3.21% | 7.79% | 3.06% | 11% | 7.77% | -2.76% | 12.8% | 40.2% | 8.6% | 16.1% | -8.66% |
| Cn1ccnc1C(NCc1csc(Br)c1)c1ccccc1 (configuration not stated) | -4.88% | 21.6% | 3.42% | 17.4% | 4.92% | 1.66% | 13.8% | 12.7% | 12.9% | 30.5% | -7.11% |
| CN(C)Cc1cc(=O)n2c(n1)CN(C(=O)Cc1ccsc1)CCC2 | 0.204% | 2.6% | 0.0483% | -0.795% | 0.492% | 1.38% | 6.49% | -22.4% | 1.07% | 1.24% | -2.76% |
